Measurements from paper PMC4552634, “A New Set of Chemical Starting Points with Plasmodium falciparum Transmission-Blocking Potential for Antimalarial Drug Discovery” (PLoS ONE, 2015).
Screen size: about 13,000 compounds; about 3,200 (25%) showed an effect of 50% or more. The list shows a part of the results.

Test system: P. falciparum stage V gametocytes
Set-up: BacTiter-Glo ATP luminescence viability of purified stage V gametocytes in 384-well plates, per cent inhibition versus DMSO
Conditions: 48 h, 5 µM; inhibitor

Question: With `CCN(CC)CCN(Cc1ccc(-c2ccc(C#N)cc2)cc1)C(=O)Cn1c(CCc2cccc(F)c2F)nc(=O)c2ccccc21` [TCMDC-141150] as the compound, how does the “% Inhibition” value read?
Answer: 0.7472%

Question: Which “% Inhibition” value does the source give for `CCCCc1ccc(NC(=O)Nc2ccc3c(c2)CCNCC3)cc1` [TCMDC-141500] here?
Answer: 0.2373%

Question: How did the “% Inhibition” value turn out when `O=C(N[C@H]1CCN(Cc2ccc(OCCN3CCNCC3)c3ccccc23)C1)c1ccc(Cl)c(Cl)c1` [TCMDC-140269] was run?
Answer: 83.44%

Question: For `COc1ccc(CN2CCC(CNCc3cccc(-c4ccccc4)c3)CC2)cc1` [TCMDC-141349], which “% Inhibition” value is on record?
Answer: 97.96%

Question: Which “% Inhibition” value does the source give for `COc1c(C2CCN(CCCCNC(=O)c3ccc(-c4ccc(Cl)cc4)c(OCC(N)=O)c3)CC2)ccc2c1CCCC2` [TCMDC-134373] here?
Answer: 13.03%

Question: Which “% Inhibition” value does the source give for `Cc1cc(CN2CCC(Nc3ncc(-c4ccsc4)c4nc(C(F)(F)F)ccc34)CC2)no1` [TCMDC-125306] here?
Answer: 66.69%

Question: How did the “% Inhibition” value turn out when `FC(F)(F)c1ccc2c(NCCc3ccccc3)ccnc2c1` [TCMDC-138552] was run?
Answer: -21.17%

Question: `Cc1ccc(Nc2nc(N/N=C/c3cc4c(cc3Br)OCO4)nc(Nc3ccc([N+](=O)[O-])cc3)n2)cc1C` [TCMDC-124185] was tested. Which “% Inhibition” value did it give?
Answer: 19.94%

Question: Which “% Inhibition” value does the source give for `COC(=O)[C@@H](NC(=O)[C@H](CC(C)C)Nc1ccc(C#N)c2ccccc12)c1ccc(O)cc1` [TCMDC-136622] here?
Answer: 62.67%

Question: Which “% Inhibition” value does the source give for `CN1CCN(Cc2ccc(-c3cc4nccc(Nc5ccc(Oc6ccccc6)cc5)c4cc3Cl)o2)CC1` [TCMDC-138463] here?
Answer: 37.01%

Question: With `CC(C)C(=O)Nc1c(F)cc(F)cc1CCc1ccc(O)cc1` [TCMDC-137532] as the compound, how does the “% Inhibition” value read?
Answer: 15.35%

Question: `Cc1nc(N)nc(N)c1-c1cc(Cl)c(N)c(Cl)c1` [TCMDC-137386] was tested. Which “% Inhibition” value did it give?
Answer: -88.48%

Question: Which “% Inhibition” value does the source give for `CCN(CC)Cc1cc(Nc2c3ccc(Cl)cc3nc3cccc(OC)c23)ccc1O` [TCMDC-139222] here?
Answer: 106.6%

Question: With `COc1ccc2nccc([C@@H](O)CN3CCC(NC(=O)Cc4cccc5c(Br)cccc45)CC3)c2c1` [TCMDC-141111] as the compound, how does the “% Inhibition” value read?
Answer: 22.03%

Question: Which “% Inhibition” value does the source give for `CCOCn1c(-c2ccccc2)cc2c3c(N)nc(N)nc3ccc21` [TCMDC-137979] here?
Answer: 108.5%

Question: For `COc1ccc(CN2CCC(CNCC(c3ccccc3)c3ccccc3)CC2)cc1` [TCMDC-141342], which “% Inhibition” value is on record?
Answer: 89.13%

Question: For `O=C(NCCCCN1CCN(c2cccc3c2CCCC3)CC1)c1ccc(NC(=O)c2ccc(Cl)cc2)cc1` [TCMDC-138513], which “% Inhibition” value is on record?
Answer: -3.326%

Question: Which “% Inhibition” value does the source give for `Cc1cc(N[C@@H](Cc2ccccc2)C(=O)NCCCOC(C)C)nc(NCC2CCCCC2)n1` [TCMDC-134931] here?
Answer: 30.55%

Question: `COc1cccc(NC(=O)Nc2cc(C)nc3ccccc23)c1` [TCMDC-138950] was tested. Which “% Inhibition” value did it give?
Answer: -4.503%

Question: For `Cc1cccc2[nH]c(-c3ccc(-c4cccc(CN5CCN(CCO)CC5)c4)cc3)nc12` [TCMDC-133029], which “% Inhibition” value is on record?
Answer: -7.664%

Question: With `C/C=C1/CN2CC[C@H]1C[C@H]2[C@H](O)c1ccnc2ccc(OC)cc12` [TCMDC-138265] as the compound, how does the “% Inhibition” value read?
Answer: 0.1494%

Question: With `COc1ccc(CCCON2C(N)=NC(N)=NC2(C)C)cc1` [TCMDC-131693] as the compound, how does the “% Inhibition” value read?
Answer: 15.23%

Question: `Clc1ccc(-n2cnc3c(Nc4ccc(Oc5ccccc5)cc4)ncnc32)cc1Cl` [TCMDC-138209] was tested. Which “% Inhibition” value did it give?
Answer: 88.06%

Question: `O=C(Nc1cccnc1)c1cc(-c2cccnc2)nc2ccc(Br)cc12` [TCMDC-125212] was tested. Which “% Inhibition” value did it give?
Answer: 10.18%

Question: `CC(C)c1ccc(OCC(O)CN(C)C(C)C(O)c2ccccc2)c(Br)c1` (stereo not shown) [TCMDC-141995] was tested. Which “% Inhibition” value did it give?
Answer: 3.955%

Question: `COc1cc(Cc2cnc(N)nc2N)ccc1OCc1cccc(Oc2ccccc2)c1` [TCMDC-138681] was tested. Which “% Inhibition” value did it give?
Answer: -11.55%

Question: For `Cc1ccc(S(=O)(=O)N(CCCN2CCN(C)CC2)Cc2csc(-c3ccc(CNCc4ccccc4)cc3)n2)cc1` [TCMDC-141602], which “% Inhibition” value is on record?
Answer: 64.23%

Question: `CC(=O)c1ccc(NC(=O)NNC(=O)c2ccc(CCN3CCC(c4nc(COCC(F)(F)F)c(-c5ccc(F)cc5)o4)CC3)cc2)cc1` [TCMDC-131905] was tested. Which “% Inhibition” value did it give?
Answer: -7.106%

Question: For `Cc1cc(=O)[nH]c(-n2nc(C)cc2NC(=O)C2(c3ccc(Cl)cc3)CCCC2)n1` [TCMDC-124943], which “% Inhibition” value is on record?
Answer: 43.65%

Question: Which “% Inhibition” value does the source give for `CC1CCN(Cc2c(O)ccc3c(=O)c(-c4nc5ccccc5s4)c(N)oc23)CC1` [TCMDC-124313] here?
Answer: 12.71%

Question: `Cc1cccc(C(=O)Nc2ccnc(N(C)C3CCN(Cc4cccc(O)c4)CC3)c2)c1` [TCMDC-134964] was tested. Which “% Inhibition” value did it give?
Answer: -19.45%

Question: For `COc1ccc(NS(=O)(=O)c2ccccc2Br)cc1N1CCN(C)CC1` [TCMDC-139092], which “% Inhibition” value is on record?
Answer: -23.57%

Question: How did the “% Inhibition” value turn out when `Clc1ccc(CCNCCCCCCNCCc2ccc3c(c2)OCO3)cc1` [TCMDC-132042] was run?
Answer: 88.67%

Question: With `CCc1ccccc1N=C1c2c(cccc2[N+](=O)[O-])C(=O)C1C(C)=O` (stereo not drawn) [TCMDC-125760] as the compound, how does the “% Inhibition” value read?
Answer: -10.56%

Question: How did the “% Inhibition” value turn out when `NC1=NC(c2ccccc2)(c2ccccc2)C(=O)N1CCCCc1ccccc1` [TCMDC-136488] was run?
Answer: 3.475%

Question: With `CC(=O)c1ccc(NC(=O)Nc2ccc(N(C)c3ccnc(NC4CC4)n3)cc2)cc1` [TCMDC-138767] as the compound, how does the “% Inhibition” value read?
Answer: 82.68%

Question: Which “% Inhibition” value does the source give for `Cc1ccc2nc(C)cc(N/N=C/c3ccc([N+](=O)[O-])o3)c2c1` [TCMDC-142035] here?
Answer: 56.06%

Question: `CC(=O)NC(c1cccs1)c1cc(Cl)c2cccnc2c1O` (stereo not shown) [TCMDC-125548] was tested. Which “% Inhibition” value did it give?
Answer: 90.83%

Question: For `N#Cc1ccc(N(CCOc2ccc(Cl)cc2)Cc2ccccc2C(F)(F)F)cc1C(F)(F)F` [TCMDC-132794], which “% Inhibition” value is on record?
Answer: -24.46%

Question: Which “% Inhibition” value does the source give for `CNC(=O)c1ccccc1Nc1nc(Nc2ccc(N3CCN(C)CC3)nc2)ncc1C` [TCMDC-134123] here?
Answer: 57.48%

Question: For `CN(C)CCCNc1ccnc2cc(Cl)ccc12` [TCMDC-123919], which “% Inhibition” value is on record?
Answer: 17.18%

Question: `Cc1c(F)cc(C(=O)NC2CC2)cc1-c1ccc2c(cnn2S(=O)(=O)c2ccc(C#N)cc2)c1` [TCMDC-135240] was tested. Which “% Inhibition” value did it give?
Answer: -5.005%

Question: How did the “% Inhibition” value turn out when `O=C(Nc1ccc(CN2CCCCC2)cc1)c1ccc(COc2ccc([N+](=O)[O-])cc2)o1` [TCMDC-123727] was run?
Answer: -23.78%

Question: How did the “% Inhibition” value turn out when `COC(=O)C(Cc1ccccc1)C(CSCc1ccc(OC)cc1)C(=O)N[C@@H](C(=O)OC(C)(C)C)c1ccc(C(C)(C)C)cc1` (stereo partly drawn) [TCMDC-131235] was run?
Answer: 8.806%

Question: Which “% Inhibition” value does the source give for `COc1ccccc1CNC(=O)C(=O)Nc1c(-c2ccccc2)[nH]c2ccccc12` [TCMDC-124999] here?
Answer: -88.11%

Question: `CN1CCN(c2ccnc3cc4c(cc23)N(Cc2ccccc2)CC4)CC1` [TCMDC-139341] was tested. Which “% Inhibition” value did it give?
Answer: -3.615%
